TRHR ag: TRH receptor (human) agonism; TRHR cells, calcium flux fluo-8, FDSS agonist mode; activation, % at 2 µM; hit rate 0.18% among 360,000; further: 0% is about no effect
Target sequence (P34981 whole entry, looked up): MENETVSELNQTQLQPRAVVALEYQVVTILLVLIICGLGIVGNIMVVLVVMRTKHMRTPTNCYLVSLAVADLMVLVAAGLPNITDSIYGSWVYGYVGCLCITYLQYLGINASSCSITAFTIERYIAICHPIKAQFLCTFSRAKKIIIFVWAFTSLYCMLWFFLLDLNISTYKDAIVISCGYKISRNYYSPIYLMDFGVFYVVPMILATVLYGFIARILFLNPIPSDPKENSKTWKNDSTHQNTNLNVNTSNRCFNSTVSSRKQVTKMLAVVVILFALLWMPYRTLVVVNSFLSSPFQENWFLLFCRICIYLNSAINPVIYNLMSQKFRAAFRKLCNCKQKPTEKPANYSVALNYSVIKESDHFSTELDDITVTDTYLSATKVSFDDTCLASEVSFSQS
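In this calcium-flux screen, cells bearing human TRHR are dye-loaded with fluo-8, baselined for 10 cycles, then exposed to library compounds; positive kinetic calcium responses during the agonist phase mark hits, with TRH as control.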
D1 antag: antagonists of human D1 dopamine receptor | P21728 | HEK293 TREx D1 cells, calcium flux, dopamine EC80; stronger effect = lower value | activity change, negative = inhibition, % at 10 µM | hit rate 3.2% among 360,000 | AID 504652; in the data active means activity change below about -30%; further: on the % scale 0 is the no-effect control and ±100 the full control effect
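Compound effects on dopamine-evoked calcium signalling were measured in tetracycline-induced HEK293 Trex D1 cells. Dopamine at EC80 followed a 180 s compound pre-read, and fluorescence was tracked kinetically for 180 s more.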
D1 agonist: activates the human D1 dopamine receptor; HEK293 T-REx D1 cells, calcium flux, agonist mode; activation, % at 2 µM; hit rate 1% among 360,000; further: 0% is about no effect
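Agonism was scored from calcium flux recorded over 180 s (1 read/s) after pintool compound addition, following a 10-cycle baseline. Cells were inducible force-coupled HEK293 TREx D1, plated overnight at 30 C and loaded with no-wash calcium dye.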
D1 PAM: enhances dopamine response at the human D1 receptor. P21728. HEK293 TREx D1 cells, calcium flux, dopamine EC20 potentiation. potentiation, % at 10 µM. hit rate 0.036% among 360,000. AID 504651; in the data active means potentiation above about 30%; further: 0% is about no effect
TRHR PAM: allosterically enhances the human TRH receptor. TRHR cells, fluo-8 calcium fluorescence, EC20 TRH enhancement. enhancement, % at 2 µM. hit rate 0.66% among 360,000. AID 493056; in the data active means enhancement above about 30%; further: 0% is about no effect
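TRHR-expressing cells loaded with fluo-8 calcium dye were read kinetically (ex 480/em 530) during compound addition, then stimulated with an EC20 of TRH (10 nM final). Enhancement of the Gq-mediated intracellular calcium response was scored.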
Epigenetic derep: derepresses silenced GFP reporter in murine cells; murine LDR cells, GFP reporter derepression, 30 h; Potency, µM (highest dose often 53.9 µM), without a hit: at the top dose GFP activation, hits mostly activators; hit rate 0.2% among 280,000; AID 1865; active means well fitted activation curve with a large enough effect; inconclusive means small, poorly fitted or top-dose-only effect; further: potency means the concentration at half of the fitted maximal effect; % of control where 0% means no effect; nearly all actives have a fitted effect of over 60% in size
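In this reporter-derepression format, murine cells bearing a silenced integrated CMV-GFP locus incubate with test compound (30 h, 37 C), then are washed and imaged; fluorescent objects of 20–120 um count as induced cells.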
Active calls of the source: *; ! = not confirmed by another sample; [ ] = remark or other dose. Shown are actives, neighbours in structure and some others; about 4.6% of the full set was active somewhere. Unless noted, no stated cut-off is given here; in the data, active means activation above about 30%; inactive means the rest.

For CC(Oc1ccc(F)cc1)C(=O)Nc1ccc(S(=O)(=O)NC2=NCCCCC2)cc1 (centres undefined) the results were TRHR ag 3.5, D1 antag -6.0, D1 agonist 32.6*, D1 PAM -0.2 and TRHR PAM 5.5.
`C#C[C@]1(O)CC[C@@H]2[C@H]3CCC4=Cc5oncc5C[C@]4(C)[C@@H]3CC[C@@]21C` gave Epigenetic derep -0.3%[16.9 µM].
`O=C(CSc1ncn[nH]1)Nc1ccc(Br)cc1F` gave TRHR ag -0.6, D1 antag -36.1*, D1 agonist 1.1, D1 PAM 0.6, TRHR PAM -3.9 and Epigenetic derep 3.1%.
Cc1noc(C)c1COc1ccc(C(=O)O)cc1 was read as TRHR ag 0.2, D1 antag 26.3, D1 agonist 1.3, D1 PAM -0.5, TRHR PAM 32.5* and Epigenetic derep 0.0%.
Screening N#CC(C#N)=C1C=C2C=C(N3CCOCC3)CCC2CC1 (centres undefined) returned TRHR ag 231.4*, D1 antag 10.1, D1 agonist 521.5*, D1 PAM 17.1, TRHR PAM -20.0 and Epigenetic derep 10µM*.
COC(=O)NC(/C(C(=O)OC)=C(\C)NCc1ccccc1)c1ccc(F)cc1 (centres undefined) was read as Epigenetic derep 0.0%[10.1 µM].
CN(C)c1ccc(/C=C(\C#N)c2ccccc2)cc1 was read as TRHR ag 0.2, D1 antag -4.5, D1 agonist 0.6, D1 PAM -3.6, TRHR PAM 0.2 and Epigenetic derep 1.1%.
C=CCSc1nc(N)c(C#N)c(-c2ccc(C)cc2)c1C#N was read as TRHR ag 0.2, D1 antag -3.9, D1 agonist 1.9, D1 PAM -4.6, TRHR PAM 38.4* and Epigenetic derep -1.1%.
`OCCNCc1ccc(OCc2ccc(Cl)cc2Cl)cc1` gave TRHR ag 2.2, D1 antag 4.2, D1 agonist 29.9, D1 PAM -4.3, TRHR PAM 10.0 and Epigenetic derep 0.2%[10.1 µM].
For CCN(CC)S(=O)(=O)c1cc(C)ccc1SC the results were TRHR ag 0.1, D1 antag -38.0*, D1 agonist 0.0, D1 PAM 5.0, TRHR PAM -7.7 and Epigenetic derep -2.5%.
`Cc1ccc(C)c2[nH]c(=O)c(CN(CCN3CCCC3)C(=O)Nc3cccc(Cl)c3)cc12` gave TRHR ag 0.0, D1 antag -12.3, D1 agonist 39.0*, D1 PAM -11.3, TRHR PAM 3.0 and Epigenetic derep 2.6%.
Screening COc1ccccc1-c1ccc(SCc2ccccc2F)nn1 returned TRHR ag 0.3, D1 antag -40.0*, D1 agonist 15.4, D1 PAM -1.4, TRHR PAM 2.8 and Epigenetic derep -1.2%.
`COc1cc(Nc2c3ccccc3nc3ccccc23)cc(OC)c1OC` gave TRHR ag -2.5, D1 antag 6.3, D1 agonist 3.0, D1 PAM -0.6 and TRHR PAM 2.4.
For O=c1c2cc(NC(=S)NC3CCCC3)ccc2nc2n1CCCCC2 the results were TRHR ag -0.1, D1 antag 12.6, D1 agonist 1.9, D1 PAM -4.7, TRHR PAM 4.5 and Epigenetic derep 1.1%.
`COc1ccc(C(=O)c2sc3nc(C)cc(-c4cccs4)c3c2N)cc1OC` gave TRHR ag 20.6, D1 antag 30.8, D1 agonist 82.0*, D1 PAM -0.2, TRHR PAM -11.6 and Epigenetic derep inconclusive.
For CCc1cc2c(COC(=O)c3c(C)noc3C)cc(=O)oc2cc1O the results were TRHR ag -0.9, D1 antag 5.6, D1 agonist 3.7, D1 PAM -5.5, TRHR PAM 33.4* and Epigenetic derep -1.4%.
For Cc1ccc(NC(=O)CNC(=O)N2CC(=O)Nc3ccccc32)cc1F the results were TRHR ag 0.5, D1 antag -2.4, D1 agonist 2.6, D1 PAM -9.6 and TRHR PAM -4.1.
O=c1c(S(=O)(=O)c2ccccc2)cn(Cc2ccccc2)c2cc(N3CCCC3)c(F)cc12 was read as TRHR ag 0.4, D1 antag 12.4, D1 agonist -0.4, D1 PAM -2.5, TRHR PAM 2.3 and Epigenetic derep 0.0%.
`S=C(NCc1ccco1)Nc1ccc(Cl)cc1` gave TRHR ag 0.8, D1 antag -31.0*, D1 agonist 21.1, D1 PAM -5.4, TRHR PAM -0.9 and Epigenetic derep 0.0%.
`CC(C)(C)c1ccc(O)c(N=Cc2cc(Br)ccc2O)c1` gave TRHR ag 2.7, D1 antag 13.5, D1 agonist 10.5, D1 PAM 1.2, TRHR PAM 2.1 and Epigenetic derep -1.1%.
For N#Cc1c(-c2ccc3c(c2)OCO3)csc1N the results were TRHR ag -0.1, D1 antag 1.7, D1 agonist 4.1, D1 PAM -8.1, TRHR PAM 0.4 and Epigenetic derep 0.0%.
Screening C#CCOCCOCCOCCNc1nc(N2CCN(C(=O)CCCCCCCCCCNC(=O)[C@H](CCCCN)n3cc(C)nn3)CC2)nc(N2CCN(C(=O)CCCCCCCCCCNC(=O)[C@@H]([C@H](C)CC)n3cc(CCCCCN)nn3)CC2)n1 returned TRHR ag 4.0, D1 antag 184.3, D1 agonist 29.9, D1 PAM 39.5* and TRHR PAM 5.9.
For CCCN(CCC)CCCNC(=O)c1nn(C)c2c1CS(=O)(=O)c1ccccc1-2 the results were TRHR ag -0.9, D1 antag -1.5, D1 agonist 1.9, D1 PAM -0.8, TRHR PAM -1.8 and Epigenetic derep 0.0%.
CCOC(=O)CN1C(=O)C(=O)N(Cc2c(Cl)cccc2Cl)C1=O was read as TRHR ag -0.9, D1 antag 13.6, D1 agonist 4.8, D1 PAM 0.8 and TRHR PAM 25.0.
`CCCN(C(=O)C(NC(=O)c1ccccc1)C(C)C)c1c(N)n(Cc2ccccc2)c(=O)[nH]c1=O` (centres undefined) gave TRHR ag 0.4, D1 antag -76.6*, D1 agonist -0.2, D1 PAM -19.6 and TRHR PAM -3.4.
`CCOc1ccc(NC(=O)C(Cc2ccccc2)NS(=O)(=O)c2ccc3c(c2)oc(=O)n3C)cc1` (centres undefined) gave TRHR ag 1.2, D1 antag -19.6, D1 agonist 4.5, D1 PAM -1.4, TRHR PAM 5.4 and Epigenetic derep 0.0%.
COc1ccc(S(=O)(=O)Nc2cc3c(cc2NCc2ccccc2)n(C)c(=O)n3C)cc1 was read as TRHR ag -0.8, D1 antag -2.0, D1 agonist 6.0, D1 PAM -1.8, TRHR PAM 19.2 and Epigenetic derep 2.8%.

From PubChem BioAssay
